Data taken from PubChem BioAssay (NCATS).
Records with an inconclusive call do not appear. A call without a number means that no potency is given here. Active and inactive are the calls of the source. Unless noted, calls come from the whole dose curve; as a rule, active = well fitted curve in the direction sought with a large enough effect; inconclusive = small, poorly fitted or top-dose-only effect, or another doubt; inactive = no such curve, though single readings can be large; an effect the other way counts as inactive or inconclusive.

Assays:
[1] = AP1 Signaling Pathway (AID 357; active = well fitted curve in either direction with a large enough effect, not every such curve was filed as active;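 note: ME-180 reporter cells stimulated with EGF at its EC50 level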); settings: ME-180 (cervical carcinoma) AP-1-bla reporter, EGF-induced, beta-lactamase ratio, 5 h; at 38 µM (top of the series)
How it was run: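 AP-1-bla ME-180 cells, Opti-MEM + 0.5% dialyzed FBS, plated overnight 37 °C. Cpd titration + EC50 EGF, 5 h 37 °C. CCF4 2.5 h RT; ex 405, em 460/530 ratio → %activity, AC50.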

[2] = target: Glucocorticoid receptor (Homo sapiens) (UniProt P04150); assay: GR-GFP Redistribution (AID 450;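 active = compounds whose dose series gives a full or clear partial fitted curve of increased nuclear translocation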; note: potency is the fitted concentration of half-maximal effect); settings: U2OS GR-GFP nuclear translocation, laser cytometry, 2 h
[3] = target: Glucocorticoid receptor (Homo sapiens) (UniProt P04150); assay: GR-EFC Redistribution (AID 451; calls by dose curve; note: potency is the fitted concentration of half-maximal effect); settings: CHO-K1 GR-EFC translocation, beta-gal luminescence, 2 h
How it was run: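 CHO-K1 cells stably expressing nuclear-localized β-gal enzyme acceptor and GR fused C-terminally to the enzyme donor fragment; ligand-driven nuclear translocation restores β-gal by complementation. Compounds titrated up to 46 uM final, 2 h at 37 °C; luminescence read.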

[4] = target: 3',5'-cyclic-AMP phosphodiesterase 4B (Homo sapiens) (UniProt Q07343); assay: qHTS Assay for Inhibitors of PDE-IV (AID 607; active = well fitted activation curve with a large enough effect in the main read-out, with a control signal flat, not every such curve was filed as active)
How it was run: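 Cell-based read-out of cAMP via a modified cyclic nucleotide-gated channel and membrane potential dye (535/590 nm) in HEK293 cells expressing PDE4 endogenously. Compounds tested up to 22.9 uM final; 100 uM RO 20-1724 reference.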

[5] = target: Guanine nucleotide-binding protein G(i) subunit alpha-1 (Homo sapiens) (UniProt P63096); assay: qHTS Assay for Inhibitors of RGS12 GoLoco Motif Activity (Green Fluorophore) (AID 879);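 note: negative values mean loss of peptide binding seen as reduced polarization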
How it was run: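 Fluorescence polarization assay: 50 nM Gαi1 with 10 nM FITC-labeled RGS12 GoLoco peptide in 10 mM Tris pH 7.5, 150 mM NaCl, 0.1 mM GDP, 0.05% NP40, 10 min at room temperature with compound.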

[6] = target: Cytochrome P450 3A4 (Homo sapiens) (UniProt P08684); assay: qHTS Assay for Activators of Cytochrome P450 3A4 (AID 885); note: nearly all actives have a fitted effect of over 65% in size
How it was run: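 Signal was normalized against complete inhibition by 57 uM ketoconazole. The reaction used 20nM CYP3A4 with 25uM Luciferin-PPXE, 10-min compound preincubation and a 60-min NADPH-supported step at RT.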

[7] = target: Cytochrome P450 2C19 (Homo sapiens) (UniProt P33261); assay: qHTS Assay for Inhibitors and Substrates of Cytochrome P450 2C19 (AID 899); note: nearly all actives have a fitted effect of over 60% in size
How it was run: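 NADPH-dependent conversion of Luciferin-H EGE (10uM, at KM) by 5nM enzyme in 50mM KPO4, 60 min at 37C following 10 min compound preincubation. Stopped with luciferin detection buffer; luminescence read after 20 min.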

[8] = target: Pyruvate kinase (Leishmania mexicana) (UniProt Q27686); assay: qHTS Validation Assay for Inhibitors of Leishmania Mexicana Pyruvate Kinase (AID 945)
How it was run: (§1)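 The enzyme is a highly purified E451W mutant of LmPYK used at 0.2 nM. It converts 0.5 mM PEP and 0.1 mM ADP over 1 h at room temperature; product ATP is quantified by luciferase luminescence relative to DMSO controls.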

[9] = target: Pyruvate kinase PKM (Homo sapiens) (UniProt P14618); assay: qHTS Assay for Activators of Human Muscle Pyruvate Kinase (AID 954; active = well fitted curve in the direction sought with a large enough effect, not every such curve was filed as active)
How it was run: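 Human PKM2 activity is measured as ATP generation, detected by luciferase-coupled luminescence. The enzyme (0.1 nM) acts on 0.5 mM PEP and 0.1 mM ADP for 1 h at ambient temperature; data are normalized to uninhibited and full-inhibition wells.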

[10] = target: Pyruvate kinase (Leishmania mexicana) (UniProt Q27686); assay: qHTS Validation Assay for Activators of Leishmania Mexicana Pyruvate Kinase (AID 959)
How it was run: as §1

[11] = target: Alpha-galactosidase A (Homo sapiens) (UniProt P06280); assay: Counterscreen for Glucocerebrosidase Inhibitors: qHTS Assay for Human alpha-Galactosidase at pH 4.5 (AID 992)
How it was run: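 Quantitative HTS: compounds tested from 0.7 nM up to 77 uM against 2 nM enzyme with 80 uM 4-MU alpha-D-galactopyranoside. The 20 min room-temperature reaction is stopped with 1M NaOH/1M glycine, pH 10.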

[12] = target: alpha-glucosidase (Oryza sativa, rice) (UniProt Q653V4); assay: Counterscreen for Glucocerebrosidase Inhibitors: qHTS Assay for Rice alpha-Glucosidase at pH 5.0 (AID 997)
How it was run: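 Rice alpha-glucosidase (4 nM final) with 400 uM 4-methylumbelliferyl-alpha-D-glucopyranoside in citrate buffer pH 5.0, 20 min at room temperature, stopped at pH 10; fluorescence 365/440 nm, compounds 0.7 nM–77 uM, AC50 from Hill fits.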

[13] = qHTS Assay for Lipid Storage Modulators (AID 1519; calls by dose curve); settings: Drosophila S3 cells, BODIPY lipid droplet/cell ratio, laser cytometry, cells loaded with oleic acid
How it was run: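 Cells seeded at 5,000 per well were treated with compounds over a concentration series and loaded with oleic acid (400 uM, as added). Lipid droplet fluorescence (488 nm excitation, 500-530 nm channel) was read by laser-scanning cytometry and normalized to 20 uM Triacsin C.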

[14] = target: DNA repair nuclease/redox regulator APEX1 (Homo sapiens) (UniProt P27695); assay: qHTS Validation Assay for Inhibitors of the Human Apurinic/apyrimidinic Endonuclease 1 (APE1) (AID 1705; note: potency is the fitted concentration of half-maximal effect)
How it was run: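 Read-out: TAMRA fluorescence (525 nm ex, 598 nm em) from cleavage of a quenched THF abasic-site duplex, 50 nM final; activity taken as intensity change between third and first of three reads 60 s apart.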

[15] = Counterscreen for APE1 Inhibitors: Fluorescent Dye Displacement Validation Assay (AID 1707); note: potency is the fitted concentration of half-maximal effect
How it was run: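 Compounds are scored by their ability to displace Thiazole Orange (250 nM) from a 50 nM TAMRA-tagged duplex bearing a tetrahydrofuran abasic site. Buffer is 50 mM Tris-HCl pH7.5, 50mM NaCl, 2 mM MgCl2, 0.01% Tween-20.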

[16] = target: Endonuclease 4 (Escherichia coli (strain K12)) (UniProt P0A6C1); assay: Counterscreen for APE1 Inhibitors: qHTS Validation Assay for Inhibitors of Endonuclease IV (AID 1708); note: potency is the fitted concentration of half-maximal effect
How it was run: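 2 nM enzyme was preincubated with compounds for 15 min at room temperature in 50 mM Tris-HCl pH 7.5, 50 mM NaCl, 2 mM MgCl2, 1 mM DTT, 0.01% Tween-20. 50 nM THF-abasic TAMRA/BHQ-2 duplex substrate started the reaction.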

[17] = qHTS for differential inhibitors of proliferation of Plasmodium falciparum line 7G8 (AID 1815);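 note: parasite growth measured after three days of incubation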
[18] = qHTS for differential inhibitors of proliferation of Plasmodium falciparum line 3D7 (AID 1876);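 note: parasite growth measured after three days of culture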
[19] = qHTS for differential inhibitors of proliferation of Plasmodium falciparum line Dd2 (AID 1882); settings: Potency: Plasmodium falciparum Dd2 proliferation inhibition;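 note: compound exposure of 72 h on infected erythrocytes; nearly all actives have a fitted effect of over 65% in size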
How it was run: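 SYBR Green I DNA fluorescence read-out, ex 485/em 535 nm. Signals were normalized to 0.29 uM artemisinin and DMSO wells, then corrected using vehicle-only plates flanking each stack. Parasite growth ran 72 h in erythrocytes before lysis.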

[20] = target: ATP-dependent DNA helicase Q1 (Homo sapiens) (UniProt P46063); assay: qHTS Validation Assay for Inhibitors of RecQ-Like Dna Helicase 1 (RECQ1) (AID 2353); note: potency is the fitted concentration of half-maximal effect
How it was run: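 50 nM RECQ1T1 preincubated 15 min with compound in Tris pH 8.0 buffer with MgCl2, DTT, Tween-20 and 2.5 ug/ml poly(dI-dC); started with 200 nM TAMRA/BHQ-2 forked duplex and 2 mM ATP. Unwinding read as fluorescence (525/598 nm), two reads 2 h apart.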

[21] = target: RecQ-like DNA helicase BLM (Homo sapiens) (UniProt P54132); assay: qHTS Validation Assay for Inhibitors of Bloom's syndrome helicase (BLM) (AID 2364); note: potency is the fitted concentration of half-maximal effect
How it was run: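 BLM 50 nM in 25 mM Tris-HCl pH 8.0, 5 mM NaCl, 2 mM MgCl2, 1 mM DTT, 0.01% Tween-20, 2.5 ug/ml poly(dI-dC); 15 min cpd preinc, RT. Start: 200 nM forked DNA + 2 mM ATP (final). TAMRA read, 2 reads 2 h apart.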

[22] = Cytometric Cell-Based qHTS for Inhibitors of the mTORC1 Signaling Pathway in MEF (Tsc2-/-, p53-/-) Cells (AID 2660);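 note: percent of cells above a phospho-rpS6 to PI ratio cutoff in each well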
How it was run: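 Immunofluorescence qHTS of rpS6 Ser235/236 phosphorylation: MEFs (Tsc2-/-, p53-/-) treated 24 h, 37 C, in DMEM + 10% FBS. Alexa-488 signal normalized to PI count, referenced to rapamycin (7.5 nM) and DMSO; PI cell number recorded for viability.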

[23] = High Content Imaging Cell-Based qHTS for Inhibitors of the mTORC1 Signaling Pathway in MEF (Tsc2-/-, p53-/-) Cells (AID 2666); settings: at 38.3 µM (top of the series);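 note: percent of cells scored positive for phospho-rpS6 Ser235/236 immunostaining by imaging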
How it was run: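 Read-out: % positive cells per well, with thresholds from highest- and lowest-signal wells, based on phospho-rpS6 (Ser235/236) intensity normalized to Hoechst nuclear stain. Cells: Tsc2-/-, p53-/- MEFs carrying empty vector; compound 24 hrs, 37 degree Celsius.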

[24] = High Content Imaging Cell-Based qHTS for Inhibitors of the mTORC1 Signaling Pathway in MEF Cells (AID 2667);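 note: Tsc2-/- p53-/- MEFs stably re-expressing wild-type Tsc2 exposed 24 h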
How it was run: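 MEF (Tsc2-/-, p53-/-, WT Tsc2 re-expressed); cpd 24 h, 37 °C; PFA fix; Alexa-488 anti-p-rpS6 Ser235/236, PI, Hoechst; IN Cell imaging; Hoechst/Alexa-488 intensity ratio; % active cells, thresholds set from rapamycin and DMSO wells.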

[25] = Cytometry Cell-Based qHTS for Inhibitors of the mTORC1 Signaling Pathway in MEF cells (AID 2668);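 note: Tsc2-/- p53-/- mouse embryonic fibroblasts stably re-expressing wild-type Tsc2; percent cells positive for phospho-rpS6 Ser235/236 relative to propidium iodide stain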
How it was run: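 Read-out: phospho-rpS6 Ser235/236 immunofluorescence normalized to propidium iodide intensity, scored as % active cells against a rapamycin (7.5 nM) threshold. Cells: Tsc2-/-, p53-/- MEFs stably expressing WT Tsc2, compound-treated 24 hrs at 37 degree Celsius.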

[26] = Validation screen for small molecules that induce DNA re-replication in MCF 10A normal breast cells (AID 463097); note: nearly all actives have a fitted effect of over 60% in size
How it was run: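 250 MCF 10A cells/well; compound pin-transferred; 48 hr, 37 C, 5% CO2; Hoechst 40 min; imaged 405/500-530 nm. Hits = more high-intensity nuclei.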

[27] = target: Ubiquitin carboxyl-terminal hydrolase 2 (Homo sapiens) (UniProt O75604); assay: qHTS Validation Assay for Inhibitors of Ubiquitin-specific Protease USP2a Using CHOP2 as the Reporter (AID 463106); note: potency is the fitted concentration of half-maximal effect
How it was run: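 USP2 core (10nM final) was preincubated with compound for 30min at RT in 20mM Tris-HCl pH 8.0, 2mM CaCl2, 2mM beta-mercaptoethanol, 0.05% CHAPS. Ub-CHOP2 and reporter substrate (25nM each) were added, and fluorescence (Ex 485/Em 531nm) was read after 60min.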

[28] = target: DNA polymerase III PolC-type (Bacillus subtilis (strain 168)) (UniProt P13267); assay: qHTS Validation Assay for the Inhibitors of DNA Replication in Gram-Positive Bacteria (AID 485295); note: potency is the fitted concentration of half-maximal effect
How it was run: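 PicoGreen fluorescence (ex 480–485/em 535–540 nm) reports dsDNA synthesized on ssM13Gori template with dNTPs/NTPs. Enzyme: holoenzyme rebuilt from purified PolC, beta subunit, SSB and primase. Compound preincubated before substrate addition; RT throughout.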

Sequence of Glucocorticoid receptor (Homo sapiens) (P04150 whole entry, looked up, the tested form may be a part): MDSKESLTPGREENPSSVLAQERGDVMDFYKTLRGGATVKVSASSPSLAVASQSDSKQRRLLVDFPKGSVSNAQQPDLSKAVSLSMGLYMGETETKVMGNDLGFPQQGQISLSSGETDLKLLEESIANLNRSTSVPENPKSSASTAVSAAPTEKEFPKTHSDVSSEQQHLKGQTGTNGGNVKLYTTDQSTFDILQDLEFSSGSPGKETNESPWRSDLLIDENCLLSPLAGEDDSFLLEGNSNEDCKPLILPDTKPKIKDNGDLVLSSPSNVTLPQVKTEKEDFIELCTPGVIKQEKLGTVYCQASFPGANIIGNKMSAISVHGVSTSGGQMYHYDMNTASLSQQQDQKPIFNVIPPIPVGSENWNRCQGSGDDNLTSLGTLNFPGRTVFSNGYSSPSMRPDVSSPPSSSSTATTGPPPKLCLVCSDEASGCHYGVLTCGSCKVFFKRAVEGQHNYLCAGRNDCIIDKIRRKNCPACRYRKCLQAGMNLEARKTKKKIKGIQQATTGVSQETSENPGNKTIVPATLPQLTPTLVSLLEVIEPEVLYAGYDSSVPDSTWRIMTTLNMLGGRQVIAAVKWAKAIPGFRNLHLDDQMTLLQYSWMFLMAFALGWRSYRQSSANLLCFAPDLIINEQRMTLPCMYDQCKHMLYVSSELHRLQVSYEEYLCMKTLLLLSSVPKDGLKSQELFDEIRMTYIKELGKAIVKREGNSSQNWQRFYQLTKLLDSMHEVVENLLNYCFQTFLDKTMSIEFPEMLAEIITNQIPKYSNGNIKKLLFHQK
Sequence of Pyruvate kinase (Leishmania mexicana) (Q27686 2-499 E452W): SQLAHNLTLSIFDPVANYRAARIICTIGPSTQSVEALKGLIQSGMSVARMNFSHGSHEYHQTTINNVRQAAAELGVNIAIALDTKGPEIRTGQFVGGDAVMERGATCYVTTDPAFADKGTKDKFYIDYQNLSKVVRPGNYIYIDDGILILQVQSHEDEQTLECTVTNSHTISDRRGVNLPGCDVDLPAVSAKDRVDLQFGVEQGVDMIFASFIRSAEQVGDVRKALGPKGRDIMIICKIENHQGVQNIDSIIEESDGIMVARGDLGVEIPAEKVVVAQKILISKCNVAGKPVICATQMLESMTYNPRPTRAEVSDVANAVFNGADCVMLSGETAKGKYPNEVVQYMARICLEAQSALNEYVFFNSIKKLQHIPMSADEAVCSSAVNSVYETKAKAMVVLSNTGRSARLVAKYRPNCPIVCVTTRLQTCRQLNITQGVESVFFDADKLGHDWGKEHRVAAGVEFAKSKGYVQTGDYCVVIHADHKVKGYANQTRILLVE
Sequence of Ubiquitin carboxyl-terminal hydrolase 2 (Homo sapiens) (O75604 whole entry, looked up): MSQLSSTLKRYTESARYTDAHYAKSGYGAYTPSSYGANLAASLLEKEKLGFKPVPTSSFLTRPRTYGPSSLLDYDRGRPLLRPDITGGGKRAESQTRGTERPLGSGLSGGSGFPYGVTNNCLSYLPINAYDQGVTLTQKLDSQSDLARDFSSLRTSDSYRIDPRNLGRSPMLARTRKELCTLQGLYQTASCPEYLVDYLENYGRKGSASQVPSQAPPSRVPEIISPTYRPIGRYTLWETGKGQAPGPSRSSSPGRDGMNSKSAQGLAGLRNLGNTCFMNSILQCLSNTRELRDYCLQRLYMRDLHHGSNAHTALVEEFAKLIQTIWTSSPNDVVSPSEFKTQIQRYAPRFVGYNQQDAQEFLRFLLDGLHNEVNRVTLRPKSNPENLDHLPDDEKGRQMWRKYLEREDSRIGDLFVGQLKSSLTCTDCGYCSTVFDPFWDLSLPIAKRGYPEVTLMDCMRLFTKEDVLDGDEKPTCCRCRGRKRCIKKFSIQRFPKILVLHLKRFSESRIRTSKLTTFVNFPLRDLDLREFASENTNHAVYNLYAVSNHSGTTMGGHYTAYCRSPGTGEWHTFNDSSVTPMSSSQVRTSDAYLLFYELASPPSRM
Sequence of Pyruvate kinase PKM (Homo sapiens) (P14618 whole entry, looked up): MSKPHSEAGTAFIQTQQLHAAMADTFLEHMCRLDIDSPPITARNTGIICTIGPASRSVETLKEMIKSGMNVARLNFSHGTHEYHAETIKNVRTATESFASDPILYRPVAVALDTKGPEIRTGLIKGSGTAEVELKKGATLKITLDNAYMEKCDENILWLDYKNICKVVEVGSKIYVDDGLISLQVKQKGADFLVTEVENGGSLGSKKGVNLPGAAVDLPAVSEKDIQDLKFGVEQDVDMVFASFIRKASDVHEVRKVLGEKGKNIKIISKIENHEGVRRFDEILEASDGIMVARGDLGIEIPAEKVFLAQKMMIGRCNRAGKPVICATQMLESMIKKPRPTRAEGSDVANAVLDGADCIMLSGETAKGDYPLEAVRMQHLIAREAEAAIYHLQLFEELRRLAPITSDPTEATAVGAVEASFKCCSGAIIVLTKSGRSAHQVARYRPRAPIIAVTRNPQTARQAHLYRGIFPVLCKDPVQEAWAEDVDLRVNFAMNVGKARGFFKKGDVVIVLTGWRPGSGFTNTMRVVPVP
Sequence of ATP-dependent DNA helicase Q1 (Homo sapiens) (P46063 whole entry, looked up): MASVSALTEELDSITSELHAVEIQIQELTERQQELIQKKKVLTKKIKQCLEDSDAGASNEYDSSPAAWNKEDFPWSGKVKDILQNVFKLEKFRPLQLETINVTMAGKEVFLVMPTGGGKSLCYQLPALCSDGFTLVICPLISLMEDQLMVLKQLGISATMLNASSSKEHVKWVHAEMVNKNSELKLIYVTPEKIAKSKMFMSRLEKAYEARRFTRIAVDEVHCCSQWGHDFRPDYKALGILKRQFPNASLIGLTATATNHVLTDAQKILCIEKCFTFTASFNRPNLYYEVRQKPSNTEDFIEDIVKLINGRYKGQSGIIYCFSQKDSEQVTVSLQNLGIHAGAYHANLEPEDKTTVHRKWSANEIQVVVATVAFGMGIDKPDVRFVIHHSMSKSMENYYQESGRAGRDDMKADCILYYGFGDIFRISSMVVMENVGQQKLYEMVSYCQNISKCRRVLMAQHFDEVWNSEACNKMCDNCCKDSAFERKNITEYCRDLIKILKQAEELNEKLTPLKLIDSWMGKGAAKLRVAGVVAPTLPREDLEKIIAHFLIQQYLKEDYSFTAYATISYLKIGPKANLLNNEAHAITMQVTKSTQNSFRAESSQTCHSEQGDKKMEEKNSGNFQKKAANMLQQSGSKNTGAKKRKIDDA
Sequence of Cytochrome P450 2C19 (Homo sapiens) (P33261 whole entry, looked up): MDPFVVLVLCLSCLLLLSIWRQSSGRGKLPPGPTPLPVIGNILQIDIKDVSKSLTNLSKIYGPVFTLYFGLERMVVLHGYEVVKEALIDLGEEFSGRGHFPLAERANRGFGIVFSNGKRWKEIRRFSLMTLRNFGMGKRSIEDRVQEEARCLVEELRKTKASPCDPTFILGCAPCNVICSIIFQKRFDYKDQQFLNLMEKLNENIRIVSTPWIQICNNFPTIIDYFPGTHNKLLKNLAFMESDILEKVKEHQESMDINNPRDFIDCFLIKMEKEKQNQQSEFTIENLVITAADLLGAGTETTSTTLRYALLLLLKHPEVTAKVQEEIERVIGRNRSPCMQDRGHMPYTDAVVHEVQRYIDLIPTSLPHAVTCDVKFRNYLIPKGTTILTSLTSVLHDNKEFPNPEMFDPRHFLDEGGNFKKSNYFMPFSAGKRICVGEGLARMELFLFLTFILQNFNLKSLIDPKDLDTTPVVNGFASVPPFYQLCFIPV
Sequence of RecQ-like DNA helicase BLM (Homo sapiens) (P54132 whole entry, looked up): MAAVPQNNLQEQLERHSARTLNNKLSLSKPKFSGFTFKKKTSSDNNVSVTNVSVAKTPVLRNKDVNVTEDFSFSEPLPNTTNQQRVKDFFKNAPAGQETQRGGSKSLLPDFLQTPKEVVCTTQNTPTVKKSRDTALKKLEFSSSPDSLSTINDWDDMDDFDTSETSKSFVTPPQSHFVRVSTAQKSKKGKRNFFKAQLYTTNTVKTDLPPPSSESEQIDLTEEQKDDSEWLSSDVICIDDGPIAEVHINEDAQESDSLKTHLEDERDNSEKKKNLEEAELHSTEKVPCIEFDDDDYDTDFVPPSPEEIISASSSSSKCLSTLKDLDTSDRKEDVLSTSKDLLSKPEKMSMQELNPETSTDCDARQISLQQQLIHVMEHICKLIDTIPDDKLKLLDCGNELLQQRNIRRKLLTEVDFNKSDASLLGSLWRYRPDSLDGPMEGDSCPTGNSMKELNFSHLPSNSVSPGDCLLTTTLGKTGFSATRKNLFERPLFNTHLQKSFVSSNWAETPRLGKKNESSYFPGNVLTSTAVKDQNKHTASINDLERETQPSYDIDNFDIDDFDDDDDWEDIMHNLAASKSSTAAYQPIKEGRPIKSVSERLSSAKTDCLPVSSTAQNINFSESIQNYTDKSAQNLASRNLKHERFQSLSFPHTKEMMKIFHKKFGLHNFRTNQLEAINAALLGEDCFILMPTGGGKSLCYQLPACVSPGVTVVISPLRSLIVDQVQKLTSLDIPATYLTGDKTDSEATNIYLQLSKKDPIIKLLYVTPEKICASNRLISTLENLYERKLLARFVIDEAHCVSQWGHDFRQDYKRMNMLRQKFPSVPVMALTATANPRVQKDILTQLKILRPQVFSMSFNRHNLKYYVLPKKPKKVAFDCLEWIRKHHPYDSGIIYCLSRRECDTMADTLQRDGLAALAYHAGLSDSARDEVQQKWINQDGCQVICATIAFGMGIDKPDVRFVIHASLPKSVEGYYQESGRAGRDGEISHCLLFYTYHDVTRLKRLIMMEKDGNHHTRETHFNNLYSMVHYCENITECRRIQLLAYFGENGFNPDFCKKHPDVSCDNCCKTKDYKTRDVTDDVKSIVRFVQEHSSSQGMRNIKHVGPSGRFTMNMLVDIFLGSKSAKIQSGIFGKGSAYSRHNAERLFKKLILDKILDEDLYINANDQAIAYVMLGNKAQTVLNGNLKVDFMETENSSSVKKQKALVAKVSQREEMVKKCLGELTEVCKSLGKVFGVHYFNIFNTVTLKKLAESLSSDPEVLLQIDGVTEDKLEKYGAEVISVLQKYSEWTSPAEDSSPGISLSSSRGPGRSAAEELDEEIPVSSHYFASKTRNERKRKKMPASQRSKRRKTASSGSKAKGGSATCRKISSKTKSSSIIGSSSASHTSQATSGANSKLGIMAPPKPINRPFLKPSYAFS

Nc1c(S(=O)(=O)O)cc(Nc2ccc(Nc3nc(Cl)nc(Nc4ccc(S(=O)(=O)O)cc4)n3)c(S(=O)(=O)O)c2)c2c1C(=O)c1ccccc1C2=O
activity change, negative = inhibition [1]: -21.1% (inactive)
Potency [2]: > 46 µM (inactive)
Potency [3]: > 46 µM (inactive)
Potency [4]: inactive
outcome [5]: inactive
Potency [6]: inactive
Potency [7]: inactive
Potency [8]: inactive
outcome [9]: inactive
Potency [10]: 0.631 µM (active)
outcome [11]: inactive
outcome [12]: inactive
activity change, negative = inhibition ([13]; at 57.5 µM (top of the series)): -0.911% (inactive)
max response ([13]; measured here: cell count channel max response): -15%
max response ([13]; measured here: lipid channel max response): -16.5%
Potency [14]: 0.251 µM (active)
Potency [15]: 8.91 µM (active)
Potency [16]: 3.98 µM (active)
Potency [17]: inactive
Potency [18]: inactive
Potency [19]: inactive
Potency [20]: 1 µM (active)
Potency [21]: 6.31 µM (active)
outcome [22]: inactive
outcome [23]: inactive
Potency [24]: inactive
Potency [25]: inactive
Potency [26]: inactive
Potency [27]: 4.65 µM (active)
Potency [28]: 5.32 µM (active)
